Data: PubChem BioAssay (Tox21)
Records with an inconclusive call do not appear. The source made the active and inactive calls. Unless noted, calls follow the shape of the full dose curve.

Tests used:
[1] = qHTS assay to identify small molecule agonists of the vitamin D receptor (VDR) signaling pathway - cell viability counter screen (AID 743224; active = well fitted curve in the direction sought with a large enough effect in the repeat runs; an effect the other way counts as inactive or inconclusive; also: series mostly up to about 63 µM; nearly all actives have a fitted effect of over 50% in size)
How it was run: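 Counter screen for cytotoxicity: VDR-bla cells at 2,000 cells/well, 16 h compound exposure, then CellTiter-Glo luminescence after the beta-lactamase measurement.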

[2] = qHTS assay to identify small molecule antagonists of the vitamin D receptor (VDR) signaling pathway - cell viability counter screen (AID 743225; active = well fitted curve in the direction sought with a large enough effect in the repeat runs; an effect the other way counts as inactive or inconclusive; also: nearly all actives have a fitted effect of over 50% in size)
How it was run: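 VDR-bla HEK 293T cells, 4 h pre-incubation at 37C, then compound plus 1-alpha,25-dihydroxyvitamin D3 (3 nM final) for 16 h. After the beta-lactamase FRET read, CellTiter-Glo was added to the same wells; luminescence after 30 min at room temperature.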

[3] = qHTS assay to identify small molecule agonists of the NFkB signaling pathway - cell viability counter screen (AID 1159515); also: series mostly up to about 61 µM; nearly all actives have a fitted effect of over 55% in size
How it was run: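 Counter screen run alongside the NFkB-bla agonist assay: ME-180 reporter cells exposed to compounds for 5 hr, then lysed with CellTiter-Glo in the same wells. Luminescence, read after 30 min, reflects viable cells.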

[4] = qHTS assay to identify small molecule agonists of the endoplasmic reticulum stress response signaling pathway (AID 1159516; active = well fitted activation curve with a large enough effect in the signal ratio in the repeat runs, not every such curve was filed as active; the % refers to the signal ratio)
How it was run: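 For this screen, HeLa cells stably carrying beta-lactamase under the ER stress response element received test compounds, positive controls or DMSO for 5 hr at 37 C; B/G FRET substrate was then added and dual-wavelength emission recorded.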

[5] = qHTS assay to identify small molecule antagonists of the retinoid-related orphan receptor gamma (ROR-gamma) signaling pathway - cell viability counter screen (AID 1159520; active = well fitted curve in the direction sought with a large enough effect in the repeat runs; an effect the other way counts as inactive or inconclusive; also: nearly all actives have a fitted effect of over 50% in size)
How it was run: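 Tet-on ROR gamma CHO cells (1,000/well) were plated 4 hr, given compounds in DMSO for 2 hr at 37 C, then induced with 1 uM final doxycycline for 16 hr. Viability was read as ATP by CellTiter-Glo luminescence after 30 min.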

[6] = target: Nuclear receptor ROR-gamma (Homo sapiens) (UniProt P51449); test: qHTS assay to identify small molecule antagonists of the retinoid-related orphan receptor gamma (ROR-gamma) signaling pathway (AID 1159521; active = well fitted curve in the direction sought with a large enough effect in the repeat runs; an effect the other way counts as inactive or inconclusive; also: nearly all actives have a fitted effect of over 50% in size; also: potency is read from the fitted curve at half-maximal effect)
How it was run: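 Tet-on RORγ CHO cells carrying a ROR response element–luciferase reporter were pretreated with compounds for 2 h, then induced with 1 uM (final) doxycycline hyclate for 16 h at 37 C. Antagonism was read as decreased ONE-Glo luminescence.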

[7] = qHTS assay to identify small molecule agonists of the AP-1 signaling pathway - cell viability counter screen (AID 1159525); also: nearly all actives have a fitted effect of over 55% in size
How it was run: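 Each titration point was normalised to DMSO and tetra n-octyl ammonium bromide controls. The read was Cell Titer Glo luminescence after 30 min at RT, following 5 h compound exposure of ME-180 AP-1-bla cells at 37 °C.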

[8] = qHTS assay to identify small molecule agonists of the AP-1 signaling pathway (AID 1159526)
[9] = qHTS assay to identify small molecule agonists of the endoplasmic reticulum stress response signaling pathway - cell viability counter screen (AID 1159517)
How it was run: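 Cytotoxicity of test compounds toward ESRE-bla HeLa cells was assessed after 5 hr exposure. The luminescent CellTiter-Glo signal was measured 30 min after reagent addition.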

Measured: Potency

Cc1cc(O)c(C(C)C)cc1Cl
not listed: [8] | [9]
inactive: all other assays above

CCCCN(CCCC)CCCOC(=O)c1ccc(N)cc1
not listed: [6] | [7] | [9]
inactive: all other assays above

Cc1oc(C)c(C(=O)Nc2ccccc2)c1C
not listed: [1] | [2] | [6]
inactive: all other assays above

O=C(O)C(Cc1cc(I)c(O)c(I)c1)c1ccccc1 (stereo not given)
not listed: [4] | [6]
inactive: all other assays above

C/C=C(\C)C(=O)OCCC(C)CCC=C(C)C (stereo not given)
not listed: [6]
inactive: all other assays above

O=C(O)c1ccccc1NCCc1ccccc1
not listed: [6]
inactive: all other assays above

O=C(c1ccc(O)cc1)c1ccc(Cl)cc1
not listed: [5]
inactive: all other assays above

ON(Cc1ccccc1)Cc1ccccc1
not listed: [1] | [6]
inactive: all other assays above

CCCCCCCCCCCC[N+](C)(C)CCCS(=O)(=O)[O-]
inactive: [2] | [3] | [4] | [6] | [8]

CN1Cc2cc(C(=O)N3CCC(C4CCNCC4)CC3)ccc2N[C@@H](CC(=O)O)C1=O
not listed: [6] | [7]
inactive: all other assays above

O=C(O)c1snc(Cl)c1Cl
not listed: [6]
inactive: all other assays above

CC(C)C(OC(=O)c1ccccc1)C(C)(C)COC(=O)c1ccccc1 (stereo not given)
not listed: [1] | [6]
inactive: all other assays above

CCOCCn1c(C2CCN(CCc3ccc(C(C)(C)C(=O)O)cc3)CC2)nc2ccccc21
not listed: [4] | [6]
inactive: all other assays above

CC(C)C(=O)O
not listed: [6] | [9]
inactive: all other assays above

O=C(OCCOCCO)c1ccccc1Nc1cccc(C(F)(F)F)c1
not listed: [5] | [6]
inactive: all other assays above

COc1ccc(C(=O)c2cccc(O)c2)c(OC)c1
not listed: [6]
inactive: all other assays above

COC(=O)CC(=O)C(C)(C)C
not listed: [2] | [4] | [6]
inactive: all other assays above

CC1(C)C(=O)N(Br)C(=O)N1Cl
not listed: [5] | [6] | [8]
inactive: all other assays above

Cc1cc(S(=O)(=O)O)ccc1N=Nc1c(O)ccc2ccccc12
not listed: [6]
inactive: all other assays above

CCCCCCCCCCCC[N+](C)(C)CC(=O)[O-]
not listed: [1] | [2] | [5]
inactive: all other assays above

CC(C)(O)c1ccccc1CC[C@@H](SCC1(CC(=O)O)CC1)c1cccc(/C=C/c2ccc3ccc(Cl)cc3n2)c1
not listed: [6]
inactive: all other assays above

CO[C@H]1C=CO[C@@]2(C)Oc3c(C)c(O)c4c(O)c(c5c(c4c3C2=O)=NC2(CCN(CC(C)C)CC2)N=5)NC(=O)/C(C)=C\C=C/[C@H](C)[C@H](O)[C@@H](C)[C@@H](O)[C@@H](C)[C@H](OC(C)=O)[C@@H]1C
active: [6] 53.3 µM
not listed: [1] | [5]
inactive: all other assays above

NCC1CCCC(CN)C1 (stereo not given)
not listed: [6]
inactive: all other assays above

CCN(CC)CCNC(=O)c1ccc(NC(C)=O)cc1
not listed: [9]
inactive: all other assays above

CNC(=O)N(c1ccccc1)c1ccccc1
not listed: [6]
inactive: all other assays above

c1cnc2c(n1)CCCC2
not listed: [9]
inactive: all other assays above

O=C(O)c1cccc(O)c1
not listed: [6] | [7]
inactive: all other assays above

CCCCC(CC)CNCC(CC)CCCC (stereo not given)
not listed: [7] | [9]
inactive: all other assays above

O=[N+]([O-])c1cccc(S(=O)(=O)NCCNS(=O)(=O)c2cccc([N+](=O)[O-])c2)c1
not listed: [6] | [7]
inactive: all other assays above

C=CCOC(=O)/C=C\C(=O)OCC=C
not listed: [6]
inactive: all other assays above

CCCCOC(=O)CCS
not listed: [4] | [6]
inactive: all other assays above

COC(=O)c1cc(S(N)(=O)=O)ccc1OC
not listed: [4] | [9]
inactive: all other assays above

Nc1ccc(Cl)cc1[N+](=O)[O-]
not listed: [6] | [9]
inactive: all other assays above

C=CC(=C)CCCC(C)(C)OC(C)=O
not listed: [2] | [9]
inactive: all other assays above

COC(=O)Nc1nc2ccc(C(=O)c3cccs3)cc2[nH]1
not listed: [6] | [8]
inactive: all other assays above

CCCOCCOCCO
not listed: [4] | [6] | [8]
inactive: all other assays above

CCCCCCCC/C=C\CCCCCCCC(=O)OC(CO)CO
not listed: [2] | [6]
inactive: all other assays above

N#C/C(=C1\SCC(c2ccccc2Cl)S1)n1ccnc1 (stereo not given)
not listed: [6] | [9]
inactive: all other assays above

Cc1cc(OI)c(C(C)C)cc1-c1cc(C(C)C)c(OI)cc1C
inactive: [1] | [2] | [3] | [9] | [5]

CCCCC(=O)O[C@]1(C(=O)CO)[C@@H](C)C[C@H]2[C@@H]3CCC4=CC(=O)C=C[C@]4(C)[C@@]3(F)[C@@H](O)C[C@@]21C
active: [6] 30.6 µM
inactive: [2] | [3] | [9] | [7]
